Measurements: article PMC5540273 (PLoS ONE, 2017)

Experiments:
Settings in all cases: concentration: 1 μM, replicates: in singlicate; n = 1
BLK = system: BLK
BMPR1A = system: BMPR1A
BMPR1B = system: BMPR1B
BMPR2 = system: BMPR2
BMX = system: BMX
BRAF = system: BRAF
BRK = system: T1, BRK
T1 construct: gene PTK6

BRSK1 = system: BRSK1
BRSK2 = system: BRSK2
BTK = system: BTK
BUB1 = system: BUB1
CAMK1B = system: CAMK1B
CAMK1D = system: CAMK1D
CAMK1G = system: CAMK1G
CAMK1 = system: CAMK1
CAMK2A = system: CAMK2A
CAMK2B = system: CAMK2B
CAMK2D = system: CAMK2D
CAMK2G = system: CAMK2G
CAMK4 = system: CAMK4
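Also: KINOMEscan kinase panel screen.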

Structure (SMILES) | %Inh (BLK) | %Inh (BMPR1A) | %Inh (BMPR1B) | %Inh (BMPR2) | %Inh (BMX) | %Inh (BRAF) | %Inh (BRK) | %Inh (BRSK1) | %Inh (BRSK2) | %Inh (BTK) | %Inh (BUB1) | %Inh (CAMK1B) | %Inh (CAMK1D) | %Inh (CAMK1G) | %Inh (CAMK1) | %Inh (CAMK2A) | %Inh (CAMK2B) | %Inh (CAMK2D) | %Inh (CAMK2G) | %Inh (CAMK4)
COc1ccc(COc2cc(-n3cnc4ccccc43)sc2C(N)=O)cc1 [GSK1024304] | 37% | 0% | 0% | 0% | 0% | 0% | 3% | 0% | 5% | 0% | 9% | 0% | 6% | 8% | 7% | 0% | 0% | 0% | 23% | 0%
Cc1c(Cn2c(C)nn3c(=O)cc(N4CCOC(C)C4)nc23)cccc1C(F)(F)F (stereo not drawn) [GSK2344444] | 25% | 6% | 0% | 0% | 1% | 0% | 7% | 0% | 0% | 0% | 0% | 10% | 9% | 0% | 0% | 0% | 0% | 0% | 10% | 0%
Nc1nccc(-c2c(-c3ccc(F)cc3)ncn2C2CCN(CC(F)(F)F)CC2)n1 [SB-236560] | 0% | 0% | 0% | 45% | 0% | 0% | 0% | 40% | 0% | 37% | 49% | 80% | 0% | 2% | 0% | 0% | 0% | 0% | 93.3% | 11%
Cn1cc(-c2ccc3c(c2)CCN3C(=O)Cc2ccccc2Cl)c2c(N)ncnc21 [GSK2608885] | 99.2% | 10% | 0% | 0% | 93.2% | 90.5% | 95.3% | 0% | 6% | 95.6% | 25% | 33% | 22% | 13% | 44% | 0% | 0% | 17% | 34% | 0%
CCc1nc(-c2cccc(C)c2)c(-c2ccnc(NCc3ccccc3)c2)s1 | 0% | 0% | 0% | 9% | 0% | 38% | 0% | 2% | 0% | 0% | 18% | 0% | 6% | 9% | 40% | 11% | 0% | 0% | 10% | 0%
Cc1nnc(-c2ccc3occ(-c4ccc(C(C)O)cc4)c3c2)o1 (stereo not drawn) | 2% | 2% | 23% | 2% | 44% | 1% | 0% | 10% | 13% | 0% | 9% | 0% | 0% | 0% | 12% | 3% | 0% | 6% | 11% | 0%
Cc1cn2c(=O)cc(N3CCOCC3)nc2n1Cc1cccc(Cl)c1Cl [GSK2334006] | 37% | 19% | 0% | 0% | 10% | 15% | 5% | 14% | 0% | 0% | 4% | 40% | 14% | 30% | 12% | 0% | 0% | 10% | 32% | 0%
O=C(Nc1n[nH]c2cc(-c3cccc(F)c3)ccc12)C1CC1 [SB-735464] | 0% | 16% | 65% | 28% | 0% | 1% | 0% | 34% | 33% | 0% | 0% | 0% | 22% | 0% | 31% | 19% | 1% | 0% | 27% | 0%
Cc1c2ccc(N(C)c3ccnc(Nc4cccc(S(N)(=O)=O)c4)n3)cc2nn1Cc1ccccc1.Cl.Cl [GW787226] | 82% | 3% | 0% | 1% | 6% | 95.8% | 89% | 0% | 0% | 0% | 0% | 0% | 0% | 11% | 2% | 0% | 0% | 0% | 0% | 16%
N#Cc1ccc(-c2cc(-c3c[nH]nc3-c3ccccn3)ccn2)cc1 [GW693028] | 17% | 0% | 15% | 6% | 5% | 11% | 30% | 0% | 0% | 0% | 34% | 3% | 1% | 0% | 1% | 0% | 1% | 0% | 13% | 0%
O=C(NOCC1CC1)c1ccc(F)c(F)c1Nc1ccc(I)cc1Cl | 0% | 0% | 0% | 0% | 0% | 0% | 0% | 0% | 0% | 0% | 0% | 0% | 0% | 0% | 0% | 0% | 0% | 0% | 0% | 32%
Fc1ccc(-c2ncn(CCCN3CCOCC3)c2-c2ccccn2)cc1 [SB-211742] | 9% | 7% | 0% | 0% | 0% | 0% | 2% | 6% | 14% | 15% | 0% | 0% | 0% | 0% | 0% | 6% | 10% | 0% | 11% | 20%
